Data as given in PubChem BioAssay AID1159580 (chemical genetic matrix, 2015).
The campaign covered roughly 5,500 compounds. About 2,000 (36%) were called active. Another 18% or so got no clear call; they are omitted. Rule as the data show it: active = normalized growth mostly below about 0.91 (no sharp cut-off); inconclusive = no clear call, values can overlap the other calls; inactive = mostly above about 0.92. Some of the results follow.

Assay: chemical genetic growth profiling, strain panel (AID 1159580);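 also: tested at 20 µM; growth read once vehicle control cultures reached saturation at 30 °C; 1 = growth at the plate median or of vehicle wells; lower values mean less growth of the strain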
Conditions: growth OD

Measured: normalized growth

N#Cc1ccc2c(c1)N(CCCN1CCC(O)CC1)c1ccccc1S2
inactive: S. cerevisiae deletion strains, locus YJR075W, strain HOC1, stronger effect = lower value 1.03 | S. cerevisiae deletion strains, locus YKL009W, strain mrt4, stronger effect = lower value 1.01 | S. cerevisiae deletion strains, locus YKL068W, stronger effect = lower value 1.01 | S. cerevisiae deletion strains, locus YKL085W, strain MDH1 (second series), stronger effect = lower value 1.04 | S. cerevisiae deletion strains, locus YKL085W, strain MDH1, stronger effect = lower value 1.04 | S. cerevisiae deletion strains, locus YKL160W, strain elf1, stronger effect = lower value 0.998 | S. cerevisiae deletion strains, locus YKL190W, strain CNB1, stronger effect = lower value 1.01 | S. cerevisiae deletion strains, locus YKR001C, strain vps1, stronger effect = lower value 1.02 | S. cerevisiae deletion strains, locus YKR026C, strain gcn3, stronger effect = lower value 0.995 | S. cerevisiae deletion strains, locus YKR091W, strain srl3, stronger effect = lower value 0.995 | S. cerevisiae deletion strains, locus YLL001W, strain dnm1, stronger effect = lower value 0.996 | S. cerevisiae deletion strains, locus YLL026W, stronger effect = lower value 0.987 | S. cerevisiae deletion strains, locus YLL041C, strain sdh2, stronger effect = lower value 0.996 | S. cerevisiae deletion strains, locus YLR027C, strain aat2, stronger effect = lower value 0.992 | S. cerevisiae deletion strains, locus YLR039C, strain RIC1, stronger effect = lower value 1.08 | S. cerevisiae deletion strains, locus YLR058C, strain SHM2, stronger effect = lower value 1.01 | S. cerevisiae deletion strains, locus YLR102C, strain apc9, stronger effect = lower value 1.02 | S. cerevisiae deletion strains, locus YLR113W, strain HOG1, stronger effect = lower value 1.05 | S. cerevisiae deletion strains, locus YLR221C, strain rsa3, stronger effect = lower value 0.995 | S. cerevisiae deletion strains, locus YLR258W, strain gsy2, stronger effect = lower value 0.977 | S. cerevisiae deletion strains, locus YLR262C, strain YPT6 (second series), stronger effect = lower value 1.02 | S. cerevisiae deletion strains, locus YLR262C, strain YPT6, stronger effect = lower value 1.07 | S. cerevisiae deletion strains, locus YLR268W, strain sec22, stronger effect = lower value 1.01 | S. cerevisiae deletion strains, locus YLR320W, strain mms22, stronger effect = lower value 0.959 | S. cerevisiae deletion strains, locus YLR330W, strain CHS5, stronger effect = lower value 1 | S. cerevisiae deletion strains, locus YLR342W, strain FKS1 (second series), stronger effect = lower value 0.989 | S. cerevisiae deletion strains, locus YLR342W, strain FKS1, stronger effect = lower value 0.992 | S. cerevisiae deletion strains, locus YLR357W, strain rsc2, stronger effect = lower value 0.969 | S. cerevisiae deletion strains, locus YLR370C, strain arc18, stronger effect = lower value 0.994 | S. cerevisiae deletion strains, locus YLR371W, strain rom2, stronger effect = lower value 1.02 | S. cerevisiae deletion strains, locus YLR384C, strain iki3, stronger effect = lower value 0.986 | S. cerevisiae deletion strains, locus YLR418C, strain cdc73, stronger effect = lower value 1 | S. cerevisiae deletion strains, locus YML016C, strain PPZ1, stronger effect = lower value 1.01 | S. cerevisiae deletion strains, locus YML032C, strain rad52, stronger effect = lower value 1.01 | S. cerevisiae deletion strains, locus YML120C, strain ndi1, stronger effect = lower value 0.994 | S. cerevisiae deletion strains, locus YML124C, strain tub3, stronger effect = lower value 1.02 | S. cerevisiae deletion strains, locus YMR058W, strain fet3, stronger effect = lower value 0.999 | S. cerevisiae deletion strains, locus YMR078C, strain ctf18, stronger effect = lower value 1.02 | S. cerevisiae deletion strains, locus YMR125W, strain sto1, stronger effect = lower value 0.966 | S. cerevisiae deletion strains, locus YMR129W, stronger effect = lower value 0.997 | S. cerevisiae deletion strains, locus YMR205C, strain PFK2, stronger effect = lower value 0.935 | S. cerevisiae deletion strains, locus YMR223W, strain ubp8, stronger effect = lower value 1.01 | S. cerevisiae deletion strains, locus YMR231W, strain pep5, stronger effect = lower value 1 | S. cerevisiae deletion strains, locus YMR263W, strain SAP30, stronger effect = lower value 1.02 | S. cerevisiae deletion strains, locus YMR307W, strain GAS1, stronger effect = lower value 1.04 | S. cerevisiae deletion strains, locus YNL067W, strain RPL9B, stronger effect = lower value 1.01 | S. cerevisiae deletion strains, locus YNL071W, strain lat1, stronger effect = lower value 0.96 | S. cerevisiae deletion strains, locus YNL128W, strain TEP1, stronger effect = lower value 1.01 | S. cerevisiae deletion strains, locus YNL153C, strain GIM3, stronger effect = lower value 1 | S. cerevisiae deletion strains, locus YNL183C, strain NPR1, stronger effect = lower value 0.983 | S. cerevisiae deletion strains, locus YNL209W, strain ssb2, stronger effect = lower value 0.993 | S. cerevisiae deletion strains, locus YNL233W, strain BNI4, stronger effect = lower value 0.998 | S. cerevisiae deletion strains, locus YNL248C, strain rpa49, stronger effect = lower value 0.997 | S. cerevisiae deletion strains, locus YNL250W, strain rad50, stronger effect = lower value 1.04 | S. cerevisiae deletion strains, locus YNL271C, strain bni1, stronger effect = lower value 1.03 | S. cerevisiae deletion strains, locus YNL298W, strain CLA4, stronger effect = lower value 1.02 | S. cerevisiae deletion strains, locus YNL307C, strain MCK1, stronger effect = lower value 1 | S. cerevisiae deletion strains, locus YNL322C, strain KRE1 (second series), stronger effect = lower value 0.995 | S. cerevisiae deletion strains, locus YNL322C, strain KRE1, stronger effect = lower value 1.01 | S. cerevisiae deletion strains, locus YNR049C, strain mso1, stronger effect = lower value 0.991 | S. cerevisiae deletion strains, locus YNR052C, strain pop2, stronger effect = lower value 1.02 | S. cerevisiae deletion strains, locus YOL006C, strain TOP1, stronger effect = lower value 1.01 | S. cerevisiae deletion strains, locus YOL012C, strain htz1 0.994 | S. cerevisiae deletion strains, locus YOL147C, strain pex11, stronger effect = lower value 1.02 | S. cerevisiae deletion strains, locus YOR001W, strain rrp6, stronger effect = lower value 0.981 | S. cerevisiae deletion strains, locus YOR061W, strain CKA2, stronger effect = lower value 1.01 | S. cerevisiae deletion strains, locus YOR069W, strain VPS5, stronger effect = lower value 1.01 | S. cerevisiae deletion strains, locus YOR070C, strain gyp1, stronger effect = lower value 1.04 | S. cerevisiae deletion strains, locus YOR080W, strain dia2, stronger effect = lower value 0.987 | S. cerevisiae deletion strains, locus YOR083W, strain WHI5, stronger effect = lower value 1 | S. cerevisiae deletion strains, locus YOR106W, strain vam3, stronger effect = lower value 1 | S. cerevisiae deletion strains, locus YOR136W, strain idh2, stronger effect = lower value 1.03 | S. cerevisiae deletion strains, locus YOR144C, strain elg1, stronger effect = lower value 1.02 | S. cerevisiae deletion strains, locus YOR184W, strain ser1, stronger effect = lower value 1.03 | S. cerevisiae deletion strains, locus YOR231W, strain MKK1, stronger effect = lower value 1.08 | S. cerevisiae deletion strains, locus YOR265W, strain rbl2, stronger effect = lower value 0.98 | S. cerevisiae deletion strains, locus YOR270C, strain vph1, stronger effect = lower value 1.02 | S. cerevisiae deletion strains, locus YOR290C, strain snf2, stronger effect = lower value 0.973 | S. cerevisiae deletion strains, locus YOR316C, strain cot1, stronger effect = lower value 1.01 | S. cerevisiae deletion strains, locus YPL051W, strain arl3, stronger effect = lower value 1 | S. cerevisiae deletion strains, locus YPL055C, strain LGE1, stronger effect = lower value 1.02 | S. cerevisiae deletion strains, locus YPL078C, strain atp4, stronger effect = lower value 1 | S. cerevisiae deletion strains, locus YPL106C, strain sse1, stronger effect = lower value 0.963 | S. cerevisiae deletion strains, locus YPL240C, strain hsp82, stronger effect = lower value 1.01 | S. cerevisiae deletion strains, locus YPL241C, strain CIN2, stronger effect = lower value 1 | S. cerevisiae deletion strains, locus YPL256C, strain CLN2, stronger effect = lower value 1.07 | S. cerevisiae deletion strains, locus YPR119W, strain clb2, stronger effect = lower value 1.02 | S. cerevisiae deletion strains, locus YPR141C, strain kar3, stronger effect = lower value 1.02 | S. cerevisiae deletion strains, locus YPR163C, strain tif3, stronger effect = lower value 1.03 | S. cerevisiae deletion strains, locus YPR167C, strain met16, stronger effect = lower value 1.02 | S. cerevisiae deletion strains, strain wtn01, stronger effect = lower value 1.01 | S. cerevisiae strains, strain wild type, stronger effect = lower value 1.01
